# Bioassay records as filed in PubChem.
# Rows were chosen to be rich in hits. Some 4.5% of all compounds tested hit in one or more screens of this group.
# TIM10 inh = TIM10 yeast growth inhibition; 1.4% of 330,000 active; S. cerevisiae TIM10 strain growth, BacTiter-Glo luminescence, 24 h; inhibition, % at 10 µM;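 active = inhibition of 40% or more at the single tested concentration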;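 note: wild-type TIM10 isogenic control strain grown at permissive 25 °C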
# NLRP3 yeast inh = inhibitors of NALP3 inflammasome in yeast; Yeast reconstituted NLRP3/ASC/caspase-1, beta-gal luminescence, 24 h; inhibition, % at 10 µM; 0.39% of 330,000 active;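 active = inhibition of 50% or more; inactive = inhibition below 50%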;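 note: plate controls were induced DMSO wells for no effect and uninduced yeast grown without galactose for full effect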
# PfHsp90 yeast 2 = inhibits growth of yeast expressing Plasmodium falciparum Hsp90; S. cerevisiae expressing PfHsp90, BacTiter-Glo ATP, 48 h; yeast lacking PDR1 and PDR3 efflux regulators; inhibition, % at 9.4 µM; 0.32% of 310,000 active; AID 504621;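 active = every replicate shows inhibition above about 80%, whatever the replicate mean, limit read from the data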;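 note: 0% = DMSO neutral controls and 100% = 20 µM radicicol positive controls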
# tim23-1 inh = tim23-1 yeast growth inhibition | S. cerevisiae tim23-1 growth, BacTiter-Glo luminescence, 24 h | inhibition, % at 20 µM | 1.3% of 330,000 active | AID 463212;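 active = growth inhibition of the mutant yeast at or above 50%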;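 note: temperature-sensitive mutant grown at 25 °C; plate controls were DMSO-treated mutant yeast for no effect and medium wells lacking yeast for full effect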
# tim10-1 inh = tim10-1 yeast growth inhibition; S. cerevisiae tim10-1 ts strain growth, BacTiter-Glo, 24 h; inhibition, % at 20 µM; 2.2% of 330,000 active;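 active = inhibition of at least 40%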;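 note: mutant grown at 25 °C; 0% = DMSO wells with yeast and 100% = wells holding no yeast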
# SKKanGAS inh = SKKanGAS growth inhibition; S. pyogenes SKKanGAS, kanamycin growth, BacTiter-Glo, 6 h; inhibition, % at 7.5 µM; 1.3% of 300,000 active;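 active = mean replicate score, as percent of positive control median, at least 50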;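 note: strain carries kanamycin resistance gene driven by streptokinase promoter and grows in 40 µg/ml kanamycin; loss of luminescence reflects streptokinase promoter inhibition or plain growth inhibition; 0% = median of DMSO wells and 100% = positive control at its reference dose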
# tim23-1 confirm = tim23-1 yeast growth inhibition, confirmed. shares compounds with tim23-1 inh. 83% of 4,400 active. S. cerevisiae tim23-1 growth, BacTiter-Glo luminescence, 24 h. AID 463218. inhibition, % at 20 µM;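 active = inhibition above about 39% in either of two replicate wells at 20 µM, limit read from the data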;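 note: temperature-sensitive tim23-1 mutant grown at 25 °C; 0% = DMSO wells with yeast and 100% = medium wells without yeast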
# Starred values were filed as active, the others as inactive; / = no result given.
SMILES,TIM10 inh,NLRP3 yeast inh,PfHsp90 yeast 2,tim23-1 inh,tim10-1 inh,SKKanGAS inh,tim23-1 confirm
CCc1c(C)sc(NC(=O)c2cc(C)on2)c1C#N,20,35,25,28,22,-5,/
COc1ccc(C(C)=O)cc1COC(=O)c1ccc(S(=O)(=O)N(C)C)cc1,2,8,10,27,10,-11,/
CCCCn1c(N)c(N(CCC(C)C)C(=O)c2ccc3c(c2)OCCO3)c(=O)[nH]c1=O,22,18,/,59*,30,-8,56*
Cc1cc(C(=O)COC(=O)c2ccc([N+](=O)[O-])o2)c(C)n1CC1CCCO1 (configuration not stated),31,13,3,54*,25,4,55*
O=c1[nH]c(CCl)nc2cc(-c3ccc(F)cc3)sc12,36,-3,19,59*,21,10,58*
CCOC(=O)/C(=C\c1cn(C)c2ccccc12)[N+](=O)[O-],25,3,7,54*,27,-10,58*
COc1cc(C=O)c(Br)cc1OCc1ccc(C)cc1,39,-25,-111,65*,13,12,57*
Cc1ccn2c(NC(=O)c3cccs3)c(-c3ccccc3)nc2c1,13,11,-27,22,1,4,/
COCCN(Cc1nc(C(c2ccccc2)c2ccccc2)no1)C(C)C,12,-10,21,16,19,-1,/
O=C1C=C(c2ccc3cc[nH]c3c2)C[C@@H](c2ccc3c(c2)OCO3)C1,23,23,-31,55*,21,/,47*
O=c1c2ccccc2oc2cc(-c3ccc(CN4CCOCC4)cc3)ccc12,-28,12,-21,23,1,/,/
O=C1CSC(c2ccccc2O)N1Cc1ccccc1 (configuration not stated),5,-2,-10,-2,9,6,/
O=C(O)c1cc(N/N=C/c2c(O)ccc3ccccc23)ccc1Cl,-7,-20,-56,21,19,10,/
Cc1cccc(C(=O)NNC(=O)c2c(O)c3ccccc3n(C)c2=O)c1,15,/,-24,67*,0,88*,21
Cc1ccc(-c2nn(-c3ccccc3)cc2C=C2C(=O)CC(C)(C)CC2=O)cc1,37,38,9,66*,31,2,51*
Cc1nc(-c2ccc(NC(=O)c3ccc(Br)o3)cc2)cs1,9,38,24,62*,5,21,56*
CC1=CC(C)(C)N(C(=O)c2ccc(F)cc2)c2cc3c(cc21)OCO3,39,14,-1,54*,35,-4,44*
CCCn1c(-c2cccs2)nc2nc3ccccc3nc21,28,4,-28,54*,39,10,40*
CC(=O)c1nn(-c2cccc(Br)c2)cc1C(=O)c1ccco1,-8,-1,-15,-4,15,-9,/
CCCCn1c(/C=N/Nc2nc3ccccc3[nH]2)nc2ccccc21,-10,46,-19,55*,38,95*,56*
Clc1cc2cccnc2c2ncccc12,14,21,3,65*,9,/,39
CC1CCCCC12NC(=O)N(CC(=O)N1CCN(S(=O)(=O)c3ccc4c(c3)CCC4)CC1)C2=O (configuration not stated),-2,4,/,-11,-12,/,/
CCCCN(C(=O)c1cc(Cl)nc2ccccc12)c1c(N)n(Cc2ccccc2)c(=O)[nH]c1=O,12,-4,/,15,14,-1,/
C/C(=N\Nc1nc2ccccc2s1)c1cccs1,20,0,-40,64*,32,50*,48*
CCOc1ccc(N(CC(=O)NN=C2CCN(C)CC2)S(=O)(=O)c2ccc(Br)cc2)cc1,5,8,-24,21,28,3,/
SMILES,TIM10 inh,NLRP3 yeast inh,PfHsp90 yeast 2,tim23-1 inh,tim10-1 inh,SKKanGAS inh,tim23-1 confirm
CSc1nnc(C)c(/C=C/NOCc2ccc(Cl)cc2)n1,19,12,4,54*,34,-18,72*
Cc1cc(N/N=C\c2ccccc2)nc(-c2ccccc2O)n1,22,26,10,-2,26,25,/
CN(C)/C=C1/Sc2ccccc2C1=O,-1,-2,-5,12,7,-1,/
Oc1ccc(Br)cc1C=Nc1ccc2c3c(cccc13)CC2,21,13,32,64*,21,-23,60*
COc1ccc2cc(C(=O)N3CCN(c4ccccc4OC)CC3)[nH]c2c1,33,8,8,59*,32,2,53*
FC(F)(F)c1cc(Nc2ccccc2)nc(-c2ccccn2)n1,35,37,9,51*,22,77*,34
Cc1ccc(/C(N)=N/OC(=O)c2cccc(Cn3cc(C(F)(F)F)ccc3=O)c2)cc1,23,31,-4,59*,39,-9,60*
O=S(=O)(Nc1ccc(O)c2ccccc12)c1cccs1,29,28,2,57*,12,28,44*
O=C1/C(=C\c2ccc(O)cc2)SC(=S)N1Cc1ccccc1,19,24,49,55*,-13,8,14
COc1ccc([C@H]2CC(=O)C=C(c3cccc(Cl)c3)C2)cc1,28,25,-46,51*,28,/,46*
O=C(N/N=C\c1ccc(-c2ccccc2[N+](=O)[O-])o1)C1COc2ccccc2O1 (configuration not stated),26,11,4,76*,37,1,53*
N/C(=N\OC(=O)C12CC3CC(CC(C3)C1)C2)c1cccnc1,34,16,10,38,35,1,/
O=C(c1ccccc1)c1ccc[nH]1,/,/,2,/,/,/,/
Nc1cc(S(=O)(=O)Nc2ccccc2Cl)ccc1N1CCCCC1,31,4,-50,58*,36,/,62*
Cc1nc2scc(C)n2c(=O)c1S(=O)(=O)Nc1ccc(N2CCOCC2)cc1,-3,8,-20,71*,-2,3,47*
O=C(CCN1C(=O)/C(=C\c2ccccc2)SC1=S)N1CCOCC1,19,15,30,12,17,7,/
Cc1nc(NCc2ccco2)c2c3c(sc2n1)CCC3,-11,20,-1,34,27,5,/
Cc1cnn(-c2nc(-c3ccccc3)cc(-c3ccccc3)n2)c1,36,7,-49,52*,39,76*,56*
CC1Cc2ccccc2N1C(=O)COC(=O)c1ccc([N+](=O)[O-])o1 (configuration not stated),34,11,-10,57*,34,/,48*
Cc1ccc(S(=O)(=O)n2ccc(OC(=O)c3cccs3)n2)cc1,32,12,8,58*,39,2,57*
CC(=O)NC(c1cc(F)c2cccnc2c1O)C1CC1 (configuration not stated),0,13,/,29,25,/,/
